Compound activity deposited in PubChem BioAssay by The Scripps Research Institute Molecular Screening Center.
MITF inh – human MITF inhibition, primary screen; actives 0.91% (n = 650,000); AlphaScreen MITF homodimerization, bead proximity signal; inhibition, % at 2.6 µM; in the data active means inhibition above about 50%;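 further: 0% = vehicle wells with protein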
TEAD-YAP block – TEAD-YAP interaction inhibition; inhibition, % at 9.12 µM; HEK-TIYL cells, TEAD-Gal4/YAP UAS-luciferase luminescence; actives 1.4% (n = 640,000); AID 1259422; in the data active means inhibition above about 32%;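 further: 0% = median of test compound wells and 100% = reference inhibitor wells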
GPR151 activ – activates the human receptor GPR151. PathHunter beta-arrestin GPR151 cells, luminescence. activation, % at 11.2 µM. actives 1% (n = 650,000). AID 1508602; in the data active means activation above about 4.9%;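 further: 0% = median of compound wells and 100% = cells with positive control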
Target sequence (Q8TDV0 whole entry, looked up): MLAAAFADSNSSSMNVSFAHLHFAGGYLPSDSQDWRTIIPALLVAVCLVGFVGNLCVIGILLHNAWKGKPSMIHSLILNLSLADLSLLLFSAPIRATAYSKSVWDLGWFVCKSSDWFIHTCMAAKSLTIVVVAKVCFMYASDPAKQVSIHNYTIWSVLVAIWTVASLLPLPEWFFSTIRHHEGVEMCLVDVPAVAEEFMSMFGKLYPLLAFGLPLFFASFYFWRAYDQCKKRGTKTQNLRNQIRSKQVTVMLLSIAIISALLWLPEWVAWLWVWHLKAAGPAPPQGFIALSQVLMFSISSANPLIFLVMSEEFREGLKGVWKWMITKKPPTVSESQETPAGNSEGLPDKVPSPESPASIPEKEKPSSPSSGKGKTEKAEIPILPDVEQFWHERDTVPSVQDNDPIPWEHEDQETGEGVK
FBW7 activator – human FBW7 E3 ligase activation, primary screen; Q969H0; AID 1259310; normalized activity (activation), % at 26.1 µM; actives 0.13% (n = 650,000); AlphaScreen FBW7–phospho-cyclin E peptide binding, activator screen; in the data active means normalized activity above about 1.9%;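 further: purified mutant Fbw7 with reduced substrate affinity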
MITF confirm – human MITF inhibition, confirmation | AID 1259372 | inhibition, % at 2.6 µM | shares compounds with MITF inh | actives 16% (n = 4,700) | AlphaScreen MITF homodimerization, biotin/His-MITF beads;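 active means inhibition above a cutoff derived from the DMSO control wells, cut at about 28% in these data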;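 further: 0% = MITF dimer wells with DMSO only; inhibitors lower the bead chemiluminescence by keeping MITF from dimerizing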
AS interf DR – counter-screen: compounds optically interfering with AlphaScreen | shares compounds with MITF inh | AlphaScreen optical interference counterscreen, cell-free | IC50, µM | actives 6% (n = 480); call rule not given here
AlphaScreen intf2 – AlphaScreen optical interference, counter-screen | AID 1259376 | actives 7.6% (n = 4,700) | shares compounds with MITF inh | inhibition, % at 2.6 µM | LysRS AlphaScreen counterscreen, signal interference, triplicate;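 active means inhibition above a cutoff derived from the DMSO control wells, cut at about 30% in these data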
Numbers without * were called inactive; nt = no result given. An excerpt weighted towards active compounds, which were near 3.4% of everything screened.

SMILES	MITF inh	TEAD-YAP block	GPR151 activ	FBW7 activator	MITF confirm	AlphaScreen intf2	others
CCN1CCN(Cc2cc(F)ccc2F)CC1	62*	6	-1	0	-5	-2
CC(C)N1CCN(Cc2ccncc2)CC1	82*	-1	-1	0	3	12
CCOc1ccc(C(=O)C(CN2CCCC2)c2ccccc2)cc1 (stereo not drawn)	-22	4	0	0	nt	nt
Cc1ccc(CN2CCN(Cc3cccc(C)c3)CC2)cc1	64*	7	1	0	9	18
COc1ccccc1CN1CCN(Cc2ccc(F)cc2)CC1	81*	-5	-1	0	6	18
O=C1CN=C(c2ccc(Cl)cc2)c2ccsc2N1	11	3	1	0	nt	nt
O=C(COc1ccc(Br)cc1)N1CCN(Cc2ccc3c(c2)OCO3)CC1	64*	9	2	0	14	25
COc1cccc(-n2c(-c3ccco3)nc3ccccc3c2=O)c1	3	11	0	0	nt	nt
Cc1ccc(-n2c(/C=C/c3ccc4c(c3)OCO4)nc3ccccc3c2=O)cc1C	5	14	-2	1	nt	nt
COc1cccc(N2CCN(Cc3ccccc3F)CC2)c1	60*	-2	-2	0	-10	-4
CC12CCC(O)CC1=CCC1C2CCC2(C)C(O)/C(=C/c3ccc(OC(F)F)cc3)CC12 (stereo not drawn)	9	4	1	0	nt	nt
CCC(C)N1CCN(Cc2ccccc2F)CC1 (stereo not drawn)	75*	-1	0	0	-2	0
COc1ccc(-n2c(/C=C/c3ccccc3)nc3ccccc3c2=O)cc1	-3	7	1	0	nt	nt
COc1ccc(CCNCc2cccnc2)cc1OC	70*	-5	-1	0	-13	3
COc1ccc(OCC(=O)N2CCN(Cc3cccc(Br)c3)CC2)cc1	64*	-10	0	0	13	-4
Cc1cc(C)[n+]2oc(C)cc2n1	10	2	1	0	nt	nt
CCc1ccc(CN2CCN(Cc3ccc(F)cc3)CC2)cc1	57*	-6	0	0	0	-4
CCOC(=O)C1C2NC(=S)N(CC)C1(C)Oc1ccc(Br)cc12 (stereo not drawn)	53*	15	1	0	31*	25	AS interf DR=>6.3
COc1cccc(N2CCN(Cc3ccc([N+](=O)[O-])cc3)CC2)c1	57*	9	-1	0	3	3
C/C=C(\C)C(=O)O[C@H]1CC[C@@]2(C)[C@@H]3CC[C@H]4[C@]5(O)C[C@H](O)[C@@]6(O)[C@@H](CN7C[C@@H](C)CC[C@H]7[C@@]6(C)O)[C@]5(O)C[C@@]42O[C@]13O	11	-5	-3	0	nt	nt
COc1ccc(CN2CCN(Cc3cccc(C)c3)CC2)cc1Br	70*	0	-1	0	21	8
O=C(NCc1noc2ccccc12)N1CCC2(CC1)OCCO2	-1	-10	0	0	nt	nt
Fc1cccc(CN2CCN(Cc3ccccc3)CC2)c1	64*	8	-1	0	-4	-7
COc1c(Cl)cc(Cl)cc1C1C(C#N)=C(N)Oc2c1c(=O)oc1ccccc21 (stereo not drawn)	9	2	1	0	nt	nt
CCOC(=O)C1C2NC(=S)N(c3cccc(C)c3)C1(C)Oc1ccc(OC)cc12 (stereo not drawn)	59*	4	0	-1	50*	35*
SMILES	MITF inh	TEAD-YAP block	GPR151 activ	FBW7 activator	MITF confirm	AlphaScreen intf2	others
COc1ccc(CN2CCN(Cc3ccccc3OC)CC2)cc1	77*	-8	0	0	31*	17	AS interf DR=>7.3
COc1cccc(CN2CCN(Cc3ccccc3)CC2)c1OC	69*	1	-1	0	3	12
COc1ccc(CN2CCN(Cc3cccc(OC)c3)CC2)cc1	63*	2	2	0	12	12
CCC[C@@H]1NC(=O)[C@H]2CN(Cc3cccc(C)n3)CCN2C1=O	9	-3	0	0	nt	nt
CC(=O)c1ccc(-c2ccccc2)cc1	-9	-28	0	0	nt	nt
CCOc1ccc(CN2CCN(Cc3ccc(Cl)cc3)CC2)cc1	58*	4	0	0	20	14
S=P(N1CC1)(N1CC1)N1CCN=C1c1ccccc1	0	24	1	0	nt	nt
COc1cc(CN2CCNCC2)cc2c1OCO2	0	-4	1	0	nt	nt
CN(C)C1C(=O)C(C(N)=O)=C(O)C2(O)C(=O)C3=C(O)c4c(O)cccc4C(C)(O)C3CC12 (stereo not drawn)	51*	15	-1	0	43*	3	AS interf DR=>6.5
COc1ccc(CN2CCN(Cc3ccc(Cl)cc3)CC2)cc1	83*	7	0	0	8	5
CCOc1ccc(CN2CCN(Cc3ccc(F)cc3)CC2)cc1	61*	0	0	0	2	-2
O=C(Oc1cccc2cccnc12)c1cccc(S(=O)(=O)N2CCCCCC2)c1	-4	1	-1	0	nt	nt
CCc1ccc(CN2CCN(Cc3cccc(F)c3)CC2)cc1	75*	-12	-1	0	5	3
Fc1cccc(CN2CCN(Cc3ccc4c(c3)OCO4)CC2)c1	56*	-3	0	0	-2	3
COc1ccccc1OCC#CCN1CCCC(C)C1 (stereo not drawn)	58*	7	-2	0	4	10
CCN1CCN(Cc2cccc(F)c2)CC1	-1	6	-2	0	nt	nt
CCC(C)N1CCN(Cc2ccc(F)cc2)CC1 (stereo not drawn)	59*	-1	-1	0	-4	2
O=C1Cc2ccccc2N1C1CCN(Cc2ccccc2)CC1	1	5	2	0	nt	nt
CCC(=O)CC(c1ccccc1)c1c(O)c2ccccc2oc1=O (stereo not drawn)	5	6	0	0	nt	nt
O=C(Cn1ncn2cccc2c1=O)N1CCC2(CC1)OCCO2	-6	-12	0	0	nt	nt
CCP(=O)(CC)Nc1cccc(C(F)(F)F)c1	8	8	1	0	nt	nt
COc1cc(OC)c(OC)cc1CN1CCN(C(=O)COc2ccccc2)CC1	54*	13	-2	1	7	20
C=CCN1C(=O)C2(C(C#N)=C(N)OC(C)=C2C(=O)OC(C)(C)C)c2ccccc21 (stereo not drawn)	20	5	1	0	nt	nt
c1ccc(CCCN2CCN(C3CCCCC3)CC2)cc1	40	2	0	0	nt	nt
N#CC1=C(N)Oc2c(c(=O)oc3ccccc23)C1c1cc(Br)cs1 (stereo not drawn)	-5	-11	-1	0	nt	nt
CCC(C)N1CCN(Cc2cccc(OC)c2OC)CC1 (stereo not drawn)	78*	-13	0	0	4	8
CC1CCCC(C)N1C(=O)CN1C2CCC1CC(O)(c1ccco1)C2 (stereo not drawn)	17	4	-1	0	nt	nt
Cc1nc2ccc(P(=O)(O)O)cc2s1	55*	6	3	0	12	40*
CCc1ccc(/C=C2/C(=O)NC(=O)N(c3ccc(OC)cc3)C2=O)cc1	13	6	-1	0	nt	nt
CCOc1ccc(-n2c(/C=C/c3ccc(OC)cc3)nc3ccccc3c2=O)cc1	-8	12	0	0	nt	nt
